The nature of test [1]: A CellTox Green Cytotoxicity Assay to monitor cytotoxicity in HEK293 cells - 32 hour (AID 1224881). Note: nearly all actives have a fitted effect of over 40% in size. Note: potency is the fitted concentration of half-maximal effect. In short, it runs like this: (§1)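 HEK293 cells, 600/well, were preincubated 5 hours and then exposed to compounds at 37 C for up to 40 hours. A cell-impermeant cyanine dye staining dead-cell DNA was read by fluorescence at 0, 8, 16, 24, 32 and 40 h time points.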
Test [2] in a line: A CellTox Green Cytotoxicity Assay to monitor cytotoxicity in HepG2 cells - 0 hour (AID 1224882). Note: nearly all actives have a fitted effect of over 35% in size. In short, it runs like this:
(§2)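 HepG2 cells, 600/well, preincubated 5 h with CellTox Green dye, then exposed to Tox21 compounds in DMSO at 37 C for up to 40 h. Dead-cell DNA fluorescence read at the indicated time point.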

Test [3] can be described thus: A CellTox Green Cytotoxicity Assay to monitor cytotoxicity in HepG2 cells - 32 hour (AID 1224883). Note: nearly all actives have a fitted effect of over 50% in size. Summed up:
as §2

The nature of test [4]: A CellTox Green Cytotoxicity Assay to monitor cytotoxicity in HEK293 cells - 8 hour (AID 1224884). Note: nearly all actives have a fitted effect of over 35% in size. Summed up: as §1
A short description of test [5]: qHTS RealTime-Glo MT Cell Viability Assay in HepG2 cells - 16 hour (AID 1224885). Note: nearly all actives have a fitted effect of over 50% in size. Note: potency is the fitted concentration of half-maximal effect. Summed up:
(§3)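 qHTS, HepG2, 600 cells/well, RealTime-Glo (NanoLuc + prosubstrate) added with cells; 5 h preincubation; DMSO compound addition; 37 C; luminescence at 0/8/16/24/32/40 h.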
(In general: qHTS replaces the single test concentration by a dilution series.)

Test [6] can be described thus: qHTS RealTime-Glo MT Cell Viability Assay in HEK293 cells - 24 hour (AID 1224886). Note: nearly all actives have a fitted effect of over 50% in size. Note: potency is the fitted concentration of half-maximal effect. Summed up: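 Assay medium contained NanoLuc luciferase plus cell-permeant prosubstrate, added with HEK293 cells at 600 cells/well. After 5 h at 37 C/5% CO2 compounds were added; plates stayed at 37 C for 40 h with serial luminescence reads.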
Test [7] can be described thus: qHTS RealTime-Glo MT Cell Viability Assay in HEK293 cells - 8 hour (AID 1224887). Note: nearly all actives have a fitted effect of over 50% in size. Note: potency is the fitted concentration of half-maximal effect. Summed up:
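600 cells/well were plated with the nonlytic NanoLuc/prosubstrate reagent, pre-incubated 5 h, then given 23 nL of compound in DMSO. Incubation at 37 C for 40 h, with luminescence from viable-cell-reduced substrate read repeatedly from 0 h.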

A short description of test [8]: A CellTox Green Cytotoxicity Assay to monitor cytotoxicity in HEK293 cells - 16 hour (AID 1224888). Note: nearly all actives have a fitted effect of over 35% in size. Summed up:
as §1

A short description of test [9]: qHTS RealTime-Glo MT Cell Viability Assay in HepG2 cells - 0 hour (AID 1224889). Note: nearly all actives have a fitted effect of over 50% in size. In short, it runs like this:
as §3

A short description of test [10]: A CellTox Green Cytotoxicity Assay to monitor cytotoxicity in HepG2 cells - 8 hour (AID 1224890). Note: nearly all actives have a fitted effect of over 45% in size. Summed up:
as §2

The nature of test [11]: qHTS assay to identify small molecule antagonists of the androgen receptor (AR) signaling pathway using the MDA cell line in the presence of 0.5 nM R1881 - cell viability counter screen (AID 1259242). Note: nearly all actives have a fitted effect of over 45% in size. Note: potency is the fitted concentration of half-maximal effect. In short, it runs like this: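 MDA-kb2 cells (MMTV-luciferase, AR/GR responsive) were treated with compounds plus 0.5 nM R1881 (final) for 16 hr at 37C, 0% CO2. Viability was then read in the same wells as live-cell protease fluorescence (CellTiter-Fluor, 30 min).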

Test [12] addresses Androgen receptor (Homo sapiens) (UniProt P10275). Kind of test: qHTS assay to identify small molecule antagonists of the androgen receptor (AR) signaling pathway using the MDA cell line in the presence of 0.5 nM R1881 (AID 1259243). Note: nearly all actives have a fitted effect of over 50% in size. In short, it runs like this: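 MDA-kb2 cells (MMTV-luciferase, responsive to AR and GR) at 3,000/well, rested 5 h at 37C, 0% CO2, then given compounds plus 0.5 nM R1881 (final) for 16 hr. Luciferase read with ONE-Glo after 30 min at room temperature.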

Test [13] has as its target Estrogen receptor (Homo sapiens) (UniProt P03372). Description: qHTS assay to identify small molecule antagonists of the estrogen receptor alpha (ER-alpha) signaling pathway using the BG1 cell line in the presence of 0.1 nM 17-beta-estradiol (AID 1259244). Note: nearly all actives have a fitted effect of over 50% in size. Note: potency is the fitted concentration of half-maximal effect. Summed up:
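VM7Luc4E2 cells (endogenous full-length ER-alpha, 4×ERE-luciferase), kept 5 days in phenol red-free, charcoal-stripped FBS medium; 4,000 cells/well. Compounds added with 0.1 nM (final) 17beta-estradiol, 22 hr at 37C; luminescence read with ONE-Glo after 30 min.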

A short description of test [14]: qHTS assay to identify small molecule HDAC inhibitors (AID 1259364). Note: top concentration of the series differs between compounds; nearly all actives have a fitted effect of over 45% in size. In short, it runs like this: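 Wild-type HCT-116 cells, plated overnight at 37 C, exposed to compounds 2 hr at 37 C; luminogenic HDAC-Glo substrate then added 30 min at room temperature. Luminescence reports relative endogenous class I/II HDAC activity.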
Test [15] can be described thus: qHTS assay to identify small molecule HDAC inhibitors - cell viability counter screen (AID 1259365). In short, it runs like this: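 Cytotoxicity was gauged in wild-type HCT-116 cells after a brief 2hr treatment with DMSO-dissolved compounds at 37C and 5% CO2, using CellTiter-Glo luminescence developed for 30min at room temperature.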
Test [16] can be described thus: qHTS assay to identify small molecule agonists of the sonic hedgehog signaling (Shh) pathway - cell viability counter screen (AID 1259366). Note: nearly all actives have a fitted effect of over 50% in size. Note: potency is the fitted concentration of half-maximal effect. Summed up:
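Stable Gli1-Luc NIH/3T3 clone, 2,000 cells/well. Compound exposure 24hr at 37C. Read-out: CellTiter-Fluor fluorescence.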

Test [17] in a line: qHTS assay to identify small molecule antagonists of the sonic hedgehog signaling (Shh) pathway - cell viability counter screen (AID 1259367). Note: nearly all actives have a fitted effect of over 55% in size. Note: potency is the fitted concentration of half-maximal effect. Summed up:
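Seed 3T3 Gli1-Luc cells at 2,000 per well; incubate 4 hr; add compound in DMSO, then conditioned medium; incubate at 37C with 5% CO2; add CellTiter-Fluor after 23 hr; read fluorescence 1 hr later.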

Test [18] can be described thus: qHTS assay to identify small molecule phospholipidosis (PLD) inducers (AID 1259344; active = well fitted curve in the direction sought with a large enough effect; an effect the other way counts as inactive or inconclusive). Summed up: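 Quantitative HTS in HepG2: compound plus LipidTOX Red dye for 24 h, paraformaldehyde fixation with Hoechst 33342, widefield high-content imaging; amiodarone as positive and DMSO as negative control.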
Test [19] is described as follows: qHTS assay to identify small molecule antagonists of the estrogen receptor alpha (ER-alpha) signaling pathway using the BG1 cell line in the presence of 0.1 nM 17-beta-estradiol - cell viability counter screen (AID 1259241). Note: nearly all actives have a fitted effect of over 40% in size. In short, it runs like this: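 Viability in VM7Luc4E2 cells after 22 hr compound exposure under 0.1 nM 17beta-estradiol stimulation, by CellTiter-Fluor.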

Values joined by “and” are separate entries in the source; they are usually repeats but may differ in a detail not shown here. Identical values can stand only once. Results filed as inconclusive are left out. A structure can be active in one record and inactive in another. Active and inactive are the calls of the source. Unless noted, calls come from the whole dose curve; as a rule, active = well fitted curve in the direction sought with a large enough effect in the repeat runs; inconclusive = weak or mixed curves; inactive = no such curve, though single readings can be large; an effect the other way counts as inactive or inconclusive.

Chain of Androgen receptor (Homo sapiens) (P10275 whole entry, looked up): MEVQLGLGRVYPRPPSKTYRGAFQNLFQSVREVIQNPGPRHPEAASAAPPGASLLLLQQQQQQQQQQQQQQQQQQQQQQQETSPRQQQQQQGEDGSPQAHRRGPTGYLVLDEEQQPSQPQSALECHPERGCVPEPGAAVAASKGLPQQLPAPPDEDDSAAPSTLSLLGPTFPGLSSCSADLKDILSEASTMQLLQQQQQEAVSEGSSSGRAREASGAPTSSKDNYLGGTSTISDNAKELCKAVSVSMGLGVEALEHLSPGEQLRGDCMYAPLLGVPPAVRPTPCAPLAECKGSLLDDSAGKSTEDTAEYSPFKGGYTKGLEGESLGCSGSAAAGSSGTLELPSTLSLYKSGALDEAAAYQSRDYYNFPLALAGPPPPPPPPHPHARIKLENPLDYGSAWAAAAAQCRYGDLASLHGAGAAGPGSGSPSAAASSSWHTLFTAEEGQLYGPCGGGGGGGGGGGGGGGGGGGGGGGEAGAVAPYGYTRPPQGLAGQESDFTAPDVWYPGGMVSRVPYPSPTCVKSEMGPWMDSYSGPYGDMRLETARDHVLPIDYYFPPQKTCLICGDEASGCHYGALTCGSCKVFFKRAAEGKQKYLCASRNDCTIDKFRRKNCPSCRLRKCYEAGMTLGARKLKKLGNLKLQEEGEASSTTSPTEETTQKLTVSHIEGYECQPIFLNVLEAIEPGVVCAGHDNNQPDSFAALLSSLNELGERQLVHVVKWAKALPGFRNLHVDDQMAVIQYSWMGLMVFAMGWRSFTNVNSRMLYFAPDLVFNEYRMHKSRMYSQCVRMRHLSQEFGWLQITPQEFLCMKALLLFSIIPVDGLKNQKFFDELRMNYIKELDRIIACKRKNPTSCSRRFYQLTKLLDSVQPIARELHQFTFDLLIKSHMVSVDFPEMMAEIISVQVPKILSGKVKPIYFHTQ
Chain of Estrogen receptor (Homo sapiens) (P03372 whole entry, looked up): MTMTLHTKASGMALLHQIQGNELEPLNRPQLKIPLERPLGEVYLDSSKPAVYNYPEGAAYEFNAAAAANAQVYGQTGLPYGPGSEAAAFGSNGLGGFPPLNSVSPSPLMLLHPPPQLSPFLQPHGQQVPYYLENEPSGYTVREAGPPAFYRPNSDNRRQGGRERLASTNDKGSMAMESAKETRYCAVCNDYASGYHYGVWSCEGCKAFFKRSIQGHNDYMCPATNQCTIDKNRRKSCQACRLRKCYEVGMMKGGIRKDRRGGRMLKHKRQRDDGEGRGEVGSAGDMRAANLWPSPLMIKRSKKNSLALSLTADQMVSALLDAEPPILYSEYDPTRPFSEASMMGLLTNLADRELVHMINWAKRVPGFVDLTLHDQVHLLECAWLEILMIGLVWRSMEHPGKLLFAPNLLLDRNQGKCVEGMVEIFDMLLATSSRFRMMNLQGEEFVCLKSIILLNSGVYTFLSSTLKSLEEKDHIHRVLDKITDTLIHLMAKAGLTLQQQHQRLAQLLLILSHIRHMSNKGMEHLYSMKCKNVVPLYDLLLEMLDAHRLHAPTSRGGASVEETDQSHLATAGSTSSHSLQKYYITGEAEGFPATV

`COP(=O)(O)OC`: the Potency entry in test [1], in [3], in [4], in test [5], in test [6] and in test [7] was “inactive” throughout. The Potency result in test [8], in [10], in test [11], in test [12], in test [13] and in test [14] was “inactive” throughout. Also, the Potency entry in test [16] and in [17] was “inactive” each time. Further, the call in [2], in test [9] and in test [15] was inactive.
On to `CC(C)(O)C(Cl)(Cl)Cl`, for which the Potency entry in test [1], in test [3], in test [4], in test [5], in test [6] and in test [7] was “inactive” throughout. Moreover, the Potency entry in test [8], in test [10], in test [11], in [13], in test [18] and in [14] was “inactive” throughout. The Potency result in [16] and in test [17] was “inactive” in each case. The call in test [2] and in [9] was inactive.
Take `CN1C(=O)COc2c(C(=O)NC3CN4CCC3CC4)cc(Cl)cc21` (stereo not given): the Potency result in [1], in test [4], in [5], in test [6], in test [7] and in test [8] was “inactive” each time. The Potency result in test [10], in test [11], in test [13], in test [18], in test [14] and in test [16] was “inactive” in each case. In addition, the Potency result in test [17] is “inactive”. Further, the result in [2], in [9], in [19] and in test [15] was inactive.
For `O=C1C2CC=CCC2C(=O)N1SC(Cl)(Cl)Cl` (stereo not given), the Potency in [1] was 21.5 µM (active); in test [5], “inactive and 42.9 µM (active)”; in test [6], 43.5 µM (active) and 3.41 µM (active); in [7] it was 27.1 µM (active); in test [11], “inactive and 16.9 µM (active)”; in [13], “inactive and 26.9 µM (active)”. Besides, the Potency result in test [16] was “inactive and 13.5 µM (active)”; in test [17], “inactive and 13.5 µM (active)”. Besides, the compound was called inactive in test [2], in test [9], in test [19] and in test [15]. For the same compound, the Potency result in test [4], in test [8], in test [10], in test [18] and in test [14] was “inactive” throughout.
Turning to `CCOP(=S)(OCC)SCCl`, the compound was classed as inactive in test [2], in test [9], in [19] and in [15]. For the same compound, the Potency result in [3], in [4], in test [5], in test [6], in [7] and in test [8] was “inactive” in each case. Besides, the Potency result in test [10], in [11], in [12], in test [14], in test [16] and in [17] was “inactive” in each case.
Turning to `CCOC(=O)CCl`, the Potency result in test [1], in test [4], in test [5], in test [7], in [8] and in test [10] was “inactive” throughout. Moreover, the Potency entry in test [11], in test [13], in test [14], in test [16] and in test [17] was “inactive” throughout. The outcome in [2], in test [9], in test [19] and in test [15] was inactive.
On to `CCOC(=O)C(SP(=S)(OC)OC)c1ccccc1` (stereo not given), for which the Potency result in test [1], in [3], in test [4], in test [5], in test [7] and in test [8] was “inactive” each time. The Potency result in [10], in test [11], in [16] and in [17] was “inactive” in each case. Besides, the compound was classed as inactive in test [15].
With `ClC1=C(Cl)C2(Cl)C(CBr)CC1(Cl)C2(Cl)Cl` (stereo not given), the Potency in test [1] was 54.9 µM (active) and inactive; in test [6] it was 49 µM (active) and inactive; in test [7] it was 43.6 µM (active) and inactive. Besides, the call in test [2], in test [9], in [19] and in test [15] was inactive. The Potency result in [4], in test [5], in [10], in test [11], in test [18] and in test [14] was “inactive” in each case. The Potency result in test [16] and in test [17] was “inactive” throughout.
On to `CCC(C)C(C)(COC(N)=O)COC(N)=O` (stereo not given), for which the Potency entry in test [1], in [4], in test [5], in test [6], in [7] and in test [8] was “inactive” throughout. The Potency entry in [10], in test [11], in [13], in [14], in test [16] and in test [17] was “inactive” each time. In addition, the outcome in [2], in test [9] and in test [19] was inactive.
Regarding `CN(C)C1CCCCC1`, the Potency entry in [1], in [3], in test [4], in [5], in test [7] and in [8] was “inactive” each time. The Potency result in test [10], in [11], in [16] and in test [17] was “inactive” in each case. In addition, the compound was classed as inactive in test [2], in test [9], in test [19] and in test [15].
For the compound `Cc1ccc(S(=O)(=O)N[C@@H](CCCCN)C(=O)CCl)cc1`, the Potency result in [1], in test [3], in test [4], in [5], in test [7] and in test [8] was “inactive” in each case. The Potency result in test [10], in [11], in test [12], in [13], in test [18] and in [16] was “inactive” throughout. Also, the Potency entry in [17] was “inactive”. Moreover, the compound was classed as inactive in [2], in test [9], in test [19] and in test [15].
Regarding `O=C(Cl)/C=C/C(=O)Cl`, the Potency entry in test [1], in test [3], in test [4], in test [5], in [6] and in [7] was “inactive” throughout. Further, the Potency entry in test [8], in [10], in test [11], in [12], in test [13] and in test [17] was “inactive” in each case. Also, the call in test [2], in test [9] and in [15] was inactive.
